Reference: the supplement of paper PMC3334620
The full ranking holds about 33,000 sequences; the median of “E-score (-0.5 to 0.5)” is about -0.041, and the highest 2% start at about 0.37. This is one part of a sample in which the highest values are shown more often than they occur.

target: T1, Ecm22 (UniProt Q05958); assay: PBM E-score (8-mer binding enrichment) (E-score (-0.5 to 0.5)); higher = stronger / more preferred TF binding; settings: protein concentration: 200 nM; construct: GST-full length
T1 sequence: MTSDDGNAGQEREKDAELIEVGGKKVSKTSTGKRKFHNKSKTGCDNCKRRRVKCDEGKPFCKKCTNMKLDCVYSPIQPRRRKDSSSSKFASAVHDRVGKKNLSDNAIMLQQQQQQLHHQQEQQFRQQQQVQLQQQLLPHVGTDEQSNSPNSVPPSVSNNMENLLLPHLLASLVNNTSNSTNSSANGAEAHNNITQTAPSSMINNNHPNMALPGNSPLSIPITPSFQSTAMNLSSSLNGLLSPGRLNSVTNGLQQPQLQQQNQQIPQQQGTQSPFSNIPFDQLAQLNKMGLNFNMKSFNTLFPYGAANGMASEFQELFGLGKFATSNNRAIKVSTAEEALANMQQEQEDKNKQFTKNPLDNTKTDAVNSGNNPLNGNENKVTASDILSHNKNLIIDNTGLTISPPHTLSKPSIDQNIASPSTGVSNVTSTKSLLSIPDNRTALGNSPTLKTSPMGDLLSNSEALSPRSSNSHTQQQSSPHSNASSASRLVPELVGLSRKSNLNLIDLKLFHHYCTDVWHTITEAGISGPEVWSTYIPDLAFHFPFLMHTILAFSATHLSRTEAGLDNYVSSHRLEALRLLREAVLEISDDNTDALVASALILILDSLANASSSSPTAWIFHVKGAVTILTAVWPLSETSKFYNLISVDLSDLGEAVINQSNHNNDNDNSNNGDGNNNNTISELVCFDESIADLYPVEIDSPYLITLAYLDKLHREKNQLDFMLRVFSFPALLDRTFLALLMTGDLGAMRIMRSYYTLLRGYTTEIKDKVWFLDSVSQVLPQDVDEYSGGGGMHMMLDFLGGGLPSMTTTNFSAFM
Method: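 Universal 'all 10-mer' protein binding microarrays (Agilent AMADID 015681) probed with GST-tagged S. cerevisiae TFs (full-length or DBD) made by in vitro transcription/translation (PURExpress), about 100-200 nM. Bound TF was detected with fluorescent anti-GST. Each ungapped 8-mer (which stands for itself and its reverse complement) is scored by the PBM enrichment score (E-score), a modified Wilcoxon-Mann-Whitney statistic from -0.5 to +0.5, computed with the Universal PBM Analysis Suite. Scale: above 0.35 generally sequence-specific binding.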

In order of falling “PBM E-score” value:
1. CGTATAAA  0.477
2. CGTATAAC  0.473
3. CCGTCGTA  0.471
4. GCGTCGTA  0.471
5. TACGAGCA  0.467
6. CGTATAAG  0.466
7. CGTTTAAC  0.465
8. ACGTCGTA  0.464
9. AACGAGCA  0.46
10. AACGAGCG  0.459
11. AAACGAAG  0.457
12. AAACGAAC  0.454
13. AAACGAAT  0.453
14. GAACGAAC  0.453
15. CGTTTAAA  0.453
16. TACGAACA  0.452
17. AAACGAAA  0.449
18. AACGAGCT  0.445
19. CGTTCCCA  0.443
20. AACGAGCC  0.442
21. AACGAACG  0.437
22. GAACGAAA  0.43
23. CGTTTAAG  0.429
24. CGTTCCCC  0.428
25. CGTATGAA  0.415
26. AACGAACA  0.409
27. ACGAGCGA  0.409
28. AACGAACC  0.408
29. CGTATGAC  0.407
30. ACGAGCCT  0.407
31. ACGAGCCA  0.404
32. ACGAGAAC  0.4
33. ACTTTACG  0.394
34. ATTTTACG  0.392
35. ACGAGCGT  0.389
36. ACGAGCCG  0.389
37. CGTATCAA  0.386
38. ACGAGCGG  0.386
39. ACGAGAAT  0.385
40. CTCGGTTA  0.383
41. CTCGCATA  0.376
42. ACGAGAAA  0.375
43. GTCGCATA  0.369
44. GTCGGTTA  0.369
45. CGTATCAC  0.365
46. ACGAGCCC  0.365
47. ATCGGTTA  0.362
48. CGTATGAG  0.354
49. AACGAACT  0.354
50. AGCGAGCG  0.345
51. CCTTTACG  0.329
52. AGGAGCGA  0.328
53. ACGAGAGT  0.328
54. ACGAGCGC  0.327
55. CGTAGCTC  0.32
56. AAACGTAT  0.319
57. ACGAGAAG  0.313
58. CACGAACG  0.312
59. GCGAGCGA  0.31
60. AGCGAGCT  0.309
61. AAACGGAC  0.307
62. CTCGCATC  0.304
63. AATTTACG  0.303
64. TAACGAAA  0.296
65. ATCGCATA  0.289
66. GTTTAAAC  0.285
67. AACCGAAT  0.284
68. GAACGGAC  0.279
69. CAACGAAA  0.278
70. CAACGAAG  0.277
71. CAACGAAC  0.272
72. AAGCGAAC  0.268
73. AACCCGAG  0.267
74. CTCGGTTC  0.265
75. CCGCGCGG  0.263
76. CGTTTCCC  0.261
77. GTCGGTCA  0.258
78. ACGGTTAC  0.255
79. CCGAGAAA  0.247
80. AGTATAAA  0.241
81. TGCGAGCA  0.238
82. CCGAGCGA  0.237
83. TCCGAGCA  0.236
84. AACCGAAA  0.235
85. ACCGAGCT  0.235
86. GCGTCGCA  0.23
87. CCGAGCCG  0.227
88. TAAAGCGA  0.213
89. ACGGCCCG  0.208
90. CCGAGAAC  0.204
91. CCGAGCGG  0.202
92. CACGAGCG  0.201
93. AGCGAACA  0.198
94. AAAACTCG  0.182
95. GAACTCCC  0.178
96. CACGAACA  0.177
97. ACGTCGTC  0.175
98. CGCACGAA  0.175
99. CGCAGTAC  0.174
100. TGTATAAA  0.172
101. CGCTAAGA  0.149
102. CACGAGCC  0.143
103. AAACACCG  0.14
104. CCGAGCCA  0.138
105. GTCGCAGA  0.123
106. ACGTCGTG  0.117
107. CGCGGAGC  0.116
108. AACCCGGC  0.11
109. AGTATAAG  0.109
110. CACGAACC  0.0995
111. ACCTTTCG  0.094
112. AGTATAAC  0.0917
113. GACGAGCA  0.0907
114. AGTTTAAC  0.09
115. CGTGTGTC  0.0878
116. AGTATGAC  0.0876
117. AAGAGCGT  0.0857
118. CCGTCGGA  0.0756
119. GGTTTAAC  0.0725
120. CACGAGCA  0.0712
121. CGCCTTTC  0.0685
122. ATCTCGGC  0.0673
123. CCGTCGTC  0.0655
124. TCCGAACA  0.0654
125. AGTTTAAA  0.0639
126. GACGAGCC  0.0624
127. TGACGAAA  0.061
128. ATTTTACC  0.06
129. AGTTCCCA  0.0586
130. CTGAAGAC  0.056
131. CTCGCAGA  0.0487
132. CACGGTTA  0.0472
133. GCGTCGAA  0.0462
134. GGTATAAC  0.0372
135. CGCTTGGC  0.0372
136. CCACTTCC  0.0365
137. ACCTTAAC  0.0365
138. AGTATGAA  0.0349
139. GATTAGCC  0.0338
140. TCAGTCGA  0.0318
141. AACCCCGT  0.0296
142. CAGGAGAC  0.0295
143. CATATAAG  0.0284
144. CCACGAAG  0.0223
145. TCGAGAAA  0.0202
146. CCGCAATA  0.0155
147. ATTCTACA  0.0155
148. GACGAACC  0.0132
149. GACGAACA  0.0113
150. GGCGATAC  0.0112
151. GCATGCCA  0.0106
152. GTCTGGTA  0.00642
153. CTTTCTCA  0.00463
154. GTAACCTA  0.00094
155. GCAGGCCA  -0.00078
156. GGCGATGA  -0.00497
157. ACTTTACA  -0.00715
158. CCGCTGAA  -0.00985
159. AACCGCGC  -0.0112
160. GAACCGGC  -0.0167
161. CCACTGCC  -0.0201
162. CAAGTGCG  -0.0245
163. ATGAGCGG  -0.0285
164. ACCGGATC  -0.0309
165. CAAGCGGG  -0.0323
166. CCATTAGC  -0.0326
167. AAATTCTG  -0.0343
168. ACATCTTG  -0.0408
169. AAAAACAG  -0.0439
170. AACTTAGA  -0.0444
171. TGTATCAA  -0.0485
172. ACGCTGCA  -0.0508
173. GCCACAAC  -0.055
174. CCGCTTTC  -0.0554
175. AGTTCCCC  -0.0578
176. CAAGCCGC  -0.0639
177. CACTATCA  -0.0654
178. AGGAGCCG  -0.0656
179. CCACGAAA  -0.0672
180. AAGCGGCT  -0.0695
181. AGGATGAG  -0.0765
182. GGCCTCCC  -0.0791
183. AGTCTTTG  -0.0796
184. GAGAGCGC  -0.0803
185. TCTGCTAA  -0.086
186. CTAGAAGA  -0.0952
187. AGCGTGGG  -0.0957
188. ATGAGAAT  -0.0978
189. CCCGAAGC  -0.0995
190. AGATCAGC  -0.106
191. AGGAAATG  -0.11
192. GTCATAGA  -0.115
193. AACGCTTG  -0.121
194. GGTATGAC  -0.125
195. TCGAGCCA  -0.126
196. AGTTTAAG  -0.127
197. CTTGGACC  -0.134
198. CTCAACCC  -0.14
199. AGCCACGC  -0.14
200. CTCTCCGC  -0.147
201. ATGGACTG  -0.151
202. CTGCGGGC  -0.163
203. CTGCGGGA  -0.163
204. AGAGAGAT  -0.163
205. TGTTTAAA  -0.172
206. GGTTCCCA  -0.173
207. GCAGTGCC  -0.179
208. GCATCCGC  -0.18
209. AGCGGGAG  -0.188
210. ACTCCATA  -0.195
211. GCCACTCA  -0.196
212. GCCTTTAA  -0.198
213. CTTCTGGC  -0.199
214. CACCCCCG  -0.2
215. AGGAAGGG  -0.211
216. GCCCGGCC  -0.229
217. GGTTGGAC  -0.241
218. CCTTTAAG  -0.259
219. ACCATAGC  -0.261
220. GGGGGTTA  -0.298
221. AGGAGCCT  -0.308
222. CTTCTTCA  -0.341
